Reference: the supplement of paper PMC6555819

What was measured:
Experiment in all cases: PBM binding z-score (relative to random genomic background probes); higher = stronger binding; sequences stand for … in GC…GCGATTGACAGCGTAGAATGAAGG
[1] = system: FXR:RXRa (NR concentration 270 nM, RXRa partner concentration 90 nM)
Method in brief: (§1)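 Ligand-free nuclear receptor dimers were bound for 1 h to custom Agilent 4×180K protein-binding microarrays. Detection used antibodies against each partner (one per run). Binding z-scores rest on regression-normalized fluorescence, with random background probes as the reference.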

[2] = system: LXRa:RXRa (NR concentration 270 nM, RXRa partner concentration 90 nM)
Method in brief: as §1

[3] = system: LXRa homodimer (NR concentration 270 nM)
Method in brief: as §1

[4] = system: LXRb:RXRa (NR concentration 270 nM, RXRa partner concentration 90 nM)
Method in brief: as §1

[5] = system: LXRb homodimer (NR concentration 270 nM)
Method in brief: as §1

[6] = system: PPARa:RXRa (NR concentration 270 nM, RXRa partner concentration 90 nM)
Method in brief: as §1

[7] = system: PPARg:RXRa (NR concentration 180 nM, RXRa partner concentration 90 nM)
Method in brief: as §1

[8] = system: PPARg:RXRa 270nM:90nM, anti-RXR (NR concentration 270 nM, RXRa partner concentration 90 nM)
Method in brief: as §1

[9] = system: PPARg:RXRa 30nM:10nM, anti-RXR (NR concentration 30 nM, RXRa partner concentration 10 nM)
Method in brief: as §1

[10] = system: PPARg:RXRa 90nM:30nM, anti-RXR (NR concentration 90 nM, RXRa partner concentration 30 nM)
Method in brief: as §1

Sequence	PBM binding z-score [1]	PBM binding z-score [2]	PBM binding z-score [3]	PBM binding z-score [4]	PBM binding z-score [5]	PBM binding z-score [6]	PBM binding z-score [7]	PBM binding z-score [8]	PBM binding z-score [9]	PBM binding z-score [10]
TCTTGTATATCAACAGGAGGTTAAGAAAGATCGA	0.413	1.42	0.536	1.16	0.307	1.29	0.477	1.5	3.07	2.27
CGTCCAAGGTTAGCAGGTCAGTGAAAGCGACGTG	1.34	1.26	-0.0811	0.92	-0.45	2.44	1.18	2.08	-0.171	1.04
CCGACTGGGGCATAATGTTACCATAAGCCAGCCC	-0.414	-0.333	-0.335	-0.186	-0.735	0.127	1.15	1.01	-0.289	0.632
CAAACTAGGGCACCGGAAGGTCAAAGTCCGCATG	3.3	3.78	2.88	3.1	-0.115	4.89	6.22	6.02	2.51	5.06
CAAACTAGGTCACGAAAGGTCAAAGACGAATGAC	7.6	8.07	7.51	7.29	2.75	6.72	10.4	8.57	8.01	8.93
TAGCCTAGGTCATGCGGGCCAGGATAGTGTCGGC	3.94	2.96	0.218	1.4	-0.35	3.42	2.26	2.41	0.605	1.56
ATCTCAAGGTAAGACTCAGTTCAGTGAAGAACGC	0.749	0.642	0.594	0.258	0.655	0.216	0.033	0.104	0.217	0.104
CTACCAAGGTGAACAATGTCGTTGATTACTATTC	0.559	0.263	0.0434	0.937	0.00375	1.37	0.621	0.75	0.226	0.326
CCTAGCAGGCCAATCTGGGTCACTCTAGGCTTGA	0.0739	0.774	-0.56	0.28	-1.07	2.36	1.46	1.75	-0.203	0.673
ACTATTAGTTGATACGAGGGCAACCGATAGGTTG	0.829	0.48	0.407	0.266	0.576	0.327	0.752	0.283	0.308	0.272
CCGAGTAGGTTATTGGGCATTCAGGCAACGGTGA	0.0641	0.327	0.00288	-0.0396	-0.644	0.768	1.19	2.31	0.262	1.6
ATCTCTAGGTAACCAAGTTCCGTGAATGCCGAAC	-0.0612	0.165	0.165	0.157	0.617	0.45	0.308	0.331	-0.073	0.181
AGTCAAAGTTCCGGACGAGGTAACGTAAAGCACG	-0.0931	-0.354	-0.166	-0.301	-0.695	-0.0739	0.679	0.221	-0.0701	0.189
CCTACTGGGCCAAAAACGTCATTGATGCCGATAA	-0.178	-0.282	-0.294	-0.357	-0.478	0.119	0.525	1.02	-0.141	0.509
CCTGCTAGGGCAATGGTCAGCTAAAGCAGCTCGC	-0.321	-0.261	-0.651	-0.809	-1.23	0.614	1.75	3.28	0.695	2.57
AATATTAGTTGAGACGAGGGCAACCGATAGGTTG	0.383	0.45	0.595	0.306	0.174	0.507	0.897	0.51	0.0399	0.408
AGAACGAGCGCAATGAGTTGATAGCACGGGTGGC	-0.384	-0.917	-0.672	-1.03	-0.728	-0.619	0.568	-0.754	-0.641	-0.779
CCTCGGAGGACAACAGGAGGCCAGAGCTGCCAGA	-0.418	-0.512	-0.358	-1.07	-0.956	-0.509	0.0998	-0.942	-0.765	-0.807
